# Screening data: PubChem, several laboratories
# Gli-Sufu antag: antagonists of Gli-Sufu signaling. Sufu-KO-LIGHT fibroblasts, Gli luciferase reporter luminescence. inhibition, % at 5 µM. 340,000 compounds, 0.74% hits. AID 588413;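 active = inhibition above about 55%, limit read from the data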;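 also: 0% = DMSO-treated cells and 100% = wells with medium but no cells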
# EBV LMP1 NFkB: inhibitors of Epstein-Barr LMP1-induced NF-kappaB reporter; AID 504558; inhibition, % at 12.5 µM; 350,000 compounds, 0.69% hits; LMP1-induced NF-kappaB luciferase reporter cells, luminescence; in the data active = inhibition above about 41%; inconclusive = no clear call, values can overlap the other calls;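 also: 0% = neutral control wells and 100% = reference inhibitor control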
# 697 NFkB inh: lowers PMA/ionomycin-induced NF-kB signal in 697 B cells | inhibition, % at 4 µM | 697 B-cell NF-kB luciferase reporter, 16 h | 330,000 compounds, 0.33% hits; in the data active = inhibition above about 35%
# Jurkat NFkB inh: lowers PMA/ionomycin-induced NF-kB signal in Jurkat cells; PMA/ionomycin-induced NF-kB luciferase reporter, luminescence; inhibition, % at 4 µM; 330,000 compounds, 0.53% hits; in the data active = inhibition above about 50%
# Shn3 3UTR inh: reduces Shn3 3'UTR luciferase signal in osteoblasts | 360,000 compounds, 0.52% hits | AID 588674 | Clone20 osteoblast Shn3 3'UTR firefly luciferase, 24 h | inhibition, % at 12.5 µM;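 active = mean inhibition of at least 75% with every replicate also reaching 75%; inconclusive = mean inhibition at least 75% but some replicate below; inactive = mean inhibition below 75%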;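 also: 0% = median of neutral control wells and 100% = pilot-screen positive control compound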
# TRPM1 prom inh: reduces MITF-dependent TRPM1 promoter luciferase signal; inhibition, % at 12.5 µM; SK-MEL-5 TRPM1 promoter luciferase, 24 h; 330,000 compounds, 0.83% hits;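 active = mean inhibition across replicates of 60% or more, whatever share of single replicates reaches that level; inconclusive = some that reach 60%, reason not given; inactive = mean inhibition across replicates below 60%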
# Gli-Sufu confirm: confirmation of Gli-SUFU pathway antagonists. inhibition, % at 5 µM. Sufu-KO-LIGHT cells, Gli luciferase reporter, luminescence. AID 602428. 2,500 compounds, 40% hits. shares compounds with Gli-Sufu antag;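 active = mean inhibition at 5 µM reaching about 45%, limit read from the data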;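 also: plate controls were DMSO-treated cells for no effect and wells lacking cells for full effect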
# Gli cytotox: cytotoxicity counter-screen for Gli-SUFU antagonists; shares compounds with Gli-Sufu antag; Sufu-KO-LIGHT cells cytotoxicity, ATP luminescence; cytotoxicity, % at 5 µM; 2,500 compounds, 32% hits;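 active = mean cytotoxicity at 5 µM above about 25%, limit read from the data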;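 also: cells exposed to compound overnight for roughly 16 to 18 hours; plate controls were DMSO wells with cells for no effect and medium without cells for full effect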
# Wnt3a counter: counter-screen for Gli-SUFU antagonists: Wnt3a reporter inhibition; shares compounds with Gli-Sufu antag; Wnt-LIGHT cells, Wnt3a-driven luciferase reporter, luminescence; inhibition, % at 6.25 µM; AID 651995; 2,500 compounds, 20% hits;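 active = mean inhibition above about 25%, limit read from the data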
# * = called active by the depositor; u = inconclusive; x = no result given. The list is not random: actives were taken first. Their share in the collection is about 2.3%.
SMILES,Gli-Sufu antag,EBV LMP1 NFkB,697 NFkB inh,Jurkat NFkB inh,Shn3 3UTR inh,TRPM1 prom inh,Gli-Sufu confirm,Gli cytotox,Wnt3a counter
CCCCOc1ccccc1-c1ccccc1CN1[C@@H](C(C)C)COCCS1(=O)=O,12,12,9,x,13,-6,x,x,x
Cc1nn(-c2ccccc2)c(C)c1/C=N/NC(=O)c1cc(-c2ccccc2)n[nH]1,36,2,23,45,10,-2,x,x,x
COc1ccc(-c2nnc(-c3cc4ccccc4oc3=O)o2)cc1,-10,1,-17,15,-28,-51,x,x,x
C[C@H](CO)N1C[C@H](C)[C@@H](CN(C)S(=O)(=O)c2ccc(Cl)cc2)Oc2ccc(NS(=O)(=O)c3ccccc3)cc2CC1=O,58*,-7,-3,-1,-5,0,10,-12,-22
Cc1nc2sccn2c1-c1csc(NCc2ccccc2)n1,56*,3,-41,19,68,-9,50*,22,16
CCC1CCCCN1S(=O)(=O)c1ccc(NC(=O)c2ccncc2)cc1 (stereo not drawn),58*,18,-32,25,88*,24,37,41*,-11
C=CCOc1nc2c(c(=O)n(C)c(=O)n2C)n1Cc1ccc(Cl)cc1,72*,-4,-84,23,83,6,61*,27*,23
CCC(C)Oc1cc(-c2ccnc(Nc3cccc(Cl)c3)n2)ccn1 (stereo not drawn),-8,-105,-54,27,-31,20,x,x,x
CC(=O)N1CCN(c2ccc(NC(=O)c3ccco3)cc2Cl)CC1,-19,-39,6,8,-33,-25,x,x,x
CC(=O)OCN(C#N)c1nc(N(C)C)nc(N(C)C)n1,-10,1,0,10,-10,20,x,x,x
Cc1cc(S(=O)(=O)N2CCCC(C(=O)Nc3ccc(C(=O)O)cc3)C2)ccc1Cl (stereo not drawn),55*,7,-1,-5,-7,9,16,-7,14
CC(=O)Nc1ccc(C(=O)NC2CCCC2)cc1,-5,12,-6,-5,-9,-4,x,x,x
CN1CCN(c2ccccc2/C=N/NC(=O)c2cccnc2)CC1,66*,1,-31,-27,0,12,26,9,4
COc1ccc(CN(C)Cc2nc(Cc3cccc(F)c3)no2)c2cccnc12,63*,25,-38,30,85,-1,54*,18,27*
COc1cccc(N2CCN(C(=O)C3CCN(S(=O)(=O)c4ccc5c(c4)oc(=O)n5C)CC3)CC2)c1,61*,3,8,-3,7,2,30,-2,-8
CSc1ccccc1NC(=O)c1ccccn1,-2,2,-13,-5,-21,-13,x,x,x
CCOC(=O)C(NCc1ccccn1)(NC(=O)c1cccnc1)C(F)(F)F (stereo not drawn),96*,-2,-20,9,-8,-2,12,5,-3
Cc1ccc(CNC(=O)CN2C(=O)NC(C)(c3cccc(Br)c3)C2=O)cc1 (stereo not drawn),-1,-2,-32,-15,16,13,x,x,x
O=C(C[C@H]1C/C=C\C[C@H](NC(=O)OCC2c3ccccc3-c3ccccc32)C(=O)OC[C@@H]2CCCN2C1=O)N[C@H](CO)Cc1ccccc1,50,-1,-9,1,28,-3,46*,11,-7
COCCCNC(=O)/C(C#N)=C/c1cc(C)[nH]c1C,57*,5,4,8,-5,-11,17,6,-1
CCCc1[nH]nc2c1C(c1ccccc1OC)C(C#N)=C(N)O2 (stereo not drawn),13,-8,-2,6,1,8,x,x,x
Nc1ccc2nc(-c3ccccc3)c(-c3ccccc3)nc2c1,-13,-23,-19,14,-7,12,x,x,x
Nc1nonc1-c1nc2ccccc2n1Cc1ccc(Cl)cc1,7,-2,7,-1,12,-2,x,x,x
N=c1ccn(Cc2ccc(Cl)cc2Cl)cc1,28,8,35,47,15,21,x,x,x
Cc1ccccc1NC(=S)NCc1ccc2[nH]c3c(c2c1)CCCC3,4,-1,-1,8,10,x,x,x,x
SMILES,Gli-Sufu antag,EBV LMP1 NFkB,697 NFkB inh,Jurkat NFkB inh,Shn3 3UTR inh,TRPM1 prom inh,Gli-Sufu confirm,Gli cytotox,Wnt3a counter
COc1ccc(S(=O)(=O)N2CCN(Cc3ccccc3)CC2)c(C)c1,5,8,7,1,16,-1,x,x,x
COc1ccc(CCC(=O)NCc2ccccc2Cl)cc1OC,27,5,10,-7,-2,8,x,x,x
CCN1CCN(c2sc(S(=O)(=O)CC)nc2S(=O)(=O)c2ccc(C)cc2)CC1,x,10,x,x,2,x,x,x,x
C#CCSc1nnc(-c2ccc([N+](=O)[O-])cc2)o1,-34,4,-29,-25,-19,-18,x,x,x
CS(=O)(=O)N1CCC(C(=O)N2CCc3ccccc3C2)CC1,-2,5,14,-6,5,-3,x,x,x
COc1cc(NC(=O)c2cccs2)ccc1NC(=O)Cc1ccccc1,-22,1,15,-10,-12,-21,x,x,x
CCOC(=O)c1cnc(Nc2nc3ccccc3o2)nc1CSc1ncccn1,-40,x,-26,-29,x,x,x,x,x
CN(C)/C=C1\Oc2ccc3ccccc3c2C1=O,-61,-28,-2,-13,27,-66,x,x,x
CCCCCCOc1ccc(C(=O)NCCCn2ccnc2)cc1,-4,2,-5,-16,8,12,x,x,x
CCCCCCCCCCOC(=O)C[N+](C)(C)C/C=C(/C)Cl,63*,5,-19,10,63,4,69*,27*,35*
COc1cc(NS(=O)(=O)c2ccc(C)cc2C)cc(OC)c1OC,53,21,13,30,83,21,50*,17,10
Fc1ccc(SCCc2ccncc2)cc1,-14,-4,13,4,15,-1,x,x,x
Cc1ccc(C(C)C)c(OCCn2c(=O)oc3ccccc32)c1,96*,2,6,13,5,-5,20,-4,4
Cc1ccccc1N1CCN(C(=S)c2ccc([N+](=O)[O-])cc2)CC1,8,5,15,-14,-3,-4,x,x,x
Cc1c(C(C)C)c(=O)n(-c2ccc(S(=O)(=O)NC3CCCCC3)cc2)n1C,68*,23,-42,33,88*,26,60*,25*,-4
